TTR transcr act: TTR transcription activators in neuroblastoma reporter cells, primary screen, cell-based, luminescence, SH-SY5Y, TTR promoter Gaussia luciferase; 1.3% of 92,000 active; activation, % at 16.7 µM; 100% = recombinant luciferase protein wells;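 active means activation above the mean of all tested compounds plus 3 SD, cut at about 9.5% in these data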;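 further: cells exposed to compounds for one day before reading; 0% = median of all test compound wells on the plate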
HuH7 TTR inh: TTR promoter reporter inhibitors in hepatoma cells, counter-screen for TTR transcription activator project, cell-based, luminescence, HuH7 hepatoma; inhibition, % at 16.7 µM; 4% of 1,100 active; shares compounds with TTR transcr act; HuH7 TTR promoter-Gaussia luciferase reporter;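 active means average inhibition above the solvent-only control wells' mean plus 3 SD, cut at about 15% in these data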;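 further: 0% = cells with DMSO only and 100% = cells with inhibitor control FD; inhibitors lower well luminescence so higher value means more inhibition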
TTR up confirm: TTR transcription activators, retest, confirmation, cell-based, luminescence, SH-SY5Y, triplicate; shares compounds with TTR transcr act; SHSY5Y TTR promoter Gaussia luciferase; 100% = purified Lucia enzyme wells, no cells; activation, % at 16.7 µM; 1,100 tested, under 10 active; AID 1117280, 2014;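 active means mean activation above a set limit taken from the earlier primary screen, cut at about 11% in these data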;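 further: 0% = DMSO-treated cells and 100% = recombinant Lucia luciferase without cells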
Numbers without * were called inactive. Only a selection was taken, and hits are over-represented in it overall.

`O=C(OCC(=O)N1CCC(Cc2ccccc2)CC1)c1cncc(Br)c1` gave TTR transcr act 0.
For C=CCn1c(C)cc(C(=O)CSc2nc(N)cc(N)n2)c1C the results were TTR transcr act 2.
`COc1cccc(/C=N/NC(=O)c2cc(C34CC5CC(CC(C5)C3)C4)[nH]n2)c1` gave TTR transcr act 17*, HuH7 TTR inh -12 and TTR up confirm 0.
`Cc1[nH]c(=O)[nH]c(=O)c1/C=N/NC(=O)[C@H](CC(C)C)NC(=O)OC(C)(C)C` gave TTR transcr act -1.
Screening O=C(NCc1ccco1)O[C@@H]1CC[C@@]23CCCN2C(=O)CCC[C@H]3C1 returned TTR transcr act 0.
Screening O=C(NCCc1c[nH]c2ccccc12)OCc1cn(-c2ccc(F)cc2)nn1 returned TTR transcr act 2.
`Cc1cccc(C(=O)Nc2nccs2)c1[N+](=O)[O-]` gave TTR transcr act 40*, HuH7 TTR inh -7 and TTR up confirm 0.
`CC(C)(C)OC(=O)n1ccc2ccc(-c3ccc4cc[nH]c4c3)cc21` gave TTR transcr act -1.
Screening Cc1cccc(N2CCN(S(=O)(=O)c3ccc4c(c3)CCN4C(=O)CCC(=O)O)CC2)c1C returned TTR transcr act 1.
For CCC(=O)N(c1nnc(SCC(=O)NN2C(=O)NC3(CCC(C)CC3)C2=O)s1)C1CC1 (stereo not drawn) the results were TTR transcr act 0.
C=CC(=O)N1C/C=C\C(c2ccc(OC)cc2)N(Cc2ccc(F)cc2)C(=O)C1 (stereo not drawn) was read as TTR transcr act -2.
Screening C#CCNC(=O)C[C@H]1C(=O)N(Cc2ccc(OC)cc2)C2=CCCCC[C@@]21C(=O)OC returned TTR transcr act -1.
O=C(O[C@H]1CC[C@@]23CCCN2C(=O)CCC[C@H]3C1)N1CCN(c2ccccc2)CC1 was read as TTR transcr act -1.
Cc1cccnc1Oc1ncccc1N was read as TTR transcr act 1.
Screening CCOC(=O)CCCC(=O)N1CCOCCOCCN(C(=O)CCCC(=O)OCC)CCOCCOCC1 returned TTR transcr act -1.
For Cc1ccc(C(=O)N/C(=C\c2ccc(Cl)cc2)C(=O)NCC2CCCO2)cc1 (stereo not drawn) the results were TTR transcr act 1.
For COc1ccc(CNC2CCC23CCC(C)CC3)cc1OC (stereo not drawn) the results were TTR transcr act 2.
Screening CC(C)c1ccc(N(C(=O)c2csnn2)C(C(=O)NC2CCCC2)c2cccnc2)cc1 (stereo not drawn) returned TTR transcr act -1.
For COc1ccc2ccccc2c1-c1c(C(=O)c2ccc(Br)cc2)[nH]c(N)c1C(=O)NC1CCCCC1 the results were TTR transcr act 0.
For Cc1cccc(N2CCN(S(=O)(=O)c3ccc4c(c3)OCCO4)CC2)c1C the results were TTR transcr act 0.
For COc1ccc(C(C)(NC(C)=O)c2nc(-c3cccc(C(=O)O)c3)cs2)cc1 (stereo not drawn) the results were TTR transcr act 10.0*, HuH7 TTR inh -20 and TTR up confirm 0.
For O/N=C/c1ccc2ccccc2c1 the results were TTR transcr act 3.
Screening CNC(=S)N/N=C/c1c(C(=O)OC)cnn1-c1ccc(Cl)cc1 returned TTR transcr act -1.
`Cc1c(C(=O)O)cnc2cc(-c3ccc(Cl)cc3)nn12` gave TTR transcr act -1.
CCOCCCNC(=O)CCNC(=O)c1cc(OC)c(OC)c(OC)c1 was read as TTR transcr act -1.
For CCOc1ccc(N(C(C)=O)c2nc(C)cc(C)c2C#N)cc1 the results were TTR transcr act 19*, HuH7 TTR inh -6 and TTR up confirm 0.
`S=c1[nH]nc(-c2cc(-c3ccccc3)n[nH]2)n1/N=C/C=C/c1ccccc1` gave TTR transcr act 4.
For O=C(Nc1cccc(F)c1)OCCN1CCCC12CCC(c1ccccc1)CC2 (stereo not drawn) the results were TTR transcr act 1.
Screening CC(CNCCCn1cnc2c(OCc3ccccc3)ncnc21)c1ccccc1 (stereo not drawn) returned TTR transcr act 0.
Screening CC(=O)c1cnc2cc(-c3ccc(Cl)cc3)nn2c1C returned TTR transcr act 12*, HuH7 TTR inh 13 and TTR up confirm -1.
CCCS(=O)(=O)N1CCN=C1SCc1cccnc1 was read as TTR transcr act 15*, HuH7 TTR inh -7 and TTR up confirm 1.
`COc1ccc(OCC(=O)Nc2ccccc2OC)cc1` gave TTR transcr act 6.
Screening O=C1CSC(=S)N1c1ccccc1 returned TTR transcr act 2.
Screening COC(=O)[C@]12C[C@H](CC(=O)NCc3cccs3)C(=O)N(Cc3ccc(Cl)cc3Cl)C1=C[C@H](C1CCCC1)O[C@@H]2C returned TTR transcr act 6.
For COC(=O)c1ccc(NC(=O)CCN2CCN(CCC(=O)Nc3ccc(C(=O)OC)cc3)CC2)cc1 the results were TTR transcr act -7.
For CC(C)CC(c1nnnn1Cc1ccco1)N1CCN(C2CCCC2)CC1 (stereo not drawn) the results were TTR transcr act -2.
`C[C@H]1[C@H](NC(=O)c2ccc(C(C)(C)C)cc2)CC[C@@]23CCCN2C(=O)CCC[C@@H]13` gave TTR transcr act 1.
CCS(=O)(=O)C(=C1Nc2ccccc2N1)S(=O)(=O)CC was read as TTR transcr act 21*, HuH7 TTR inh -13 and TTR up confirm 2.
For O[C@H]1C[C@H](c2ccccc2)N(CC2CCCCC2)C[C@@H]1n1cc(-c2ccc(F)cc2)nn1 the results were TTR transcr act 2.
Screening O=C(O)CC1(CC(=O)NCc2csc(-c3cccs3)n2)CCCCC1 returned TTR transcr act -3.
`CC/C(=N\NC(=O)c1cc(C2CC2)[nH]n1)c1ccccc1` gave TTR transcr act -1.
For O=C(NC1CCCCC1)C(c1ccccc1)n1c(=O)c(-c2ccco2)nc2ccccc21 (stereo not drawn) the results were TTR transcr act 1.
COC(=O)C1=C(N)Oc2cc(C)n(Cc3cccnc3)c(=O)c2C1c1ccc(OC)c(OC)c1 (stereo not drawn) was read as TTR transcr act 18*, HuH7 TTR inh -9 and TTR up confirm 0.
Screening Cc1c(C(=O)N2CCOCC2)oc2ccc(S(=O)(=O)N3CCCC3)cc12 returned TTR transcr act 1.
Screening CCCCCCCCN1C(=O)[C@@H](CC(=O)NCCCOC)C[C@@]2(C(=O)OC)C1=C[C@H](C(C)C)O[C@@H]2C1CC1 returned TTR transcr act -1.
CCCCN(C)C(=O)c1c[nH]c2ccc(S(=O)(=O)N3CCOCC3)cc2c1=O was read as TTR transcr act 11*, HuH7 TTR inh -7 and TTR up confirm 1.
Screening O=c1[nH]c2ccccc2nc1N1CCOCC1 returned TTR transcr act 0.
O=c1c2cc(Cl)ccc2[nH]c(=S)n1Cc1cccs1 was read as TTR transcr act 4.
COc1ccccc1N(CC(=O)NCC1CCCO1)C(=O)CNS(=O)(=O)c1ccc(C)cc1 (stereo not drawn) was read as TTR transcr act 13*, HuH7 TTR inh -9 and TTR up confirm 1.
`O=[N+]([O-])c1cnc2ccccc2c1Sc1ccccc1` gave TTR transcr act 0.
Screening O=C(Nc1ccccc1)c1cc(C2CCCN(C(=O)C3CC3)C2)on1 (stereo not drawn) returned TTR transcr act 10.0*, HuH7 TTR inh -10 and TTR up confirm 0.

Bioassay records from PubChem.
